HPGD inh: qHTS Assay for Inhibitors of HPGD (15-Hydroxyprostaglandin Dehydrogenase). purified HPGD, NADH fluorescence kinetic, PGE2 substrate. Potency, µM, for the others: top-dose activity change, negative = inhibition, most hits filed as inhibitors. 150,000 tested, 4.3% active. AID 894, 2007; further: potency means the concentration at half of the fitted maximal effect
Target sequence (P15428 whole entry, looked up): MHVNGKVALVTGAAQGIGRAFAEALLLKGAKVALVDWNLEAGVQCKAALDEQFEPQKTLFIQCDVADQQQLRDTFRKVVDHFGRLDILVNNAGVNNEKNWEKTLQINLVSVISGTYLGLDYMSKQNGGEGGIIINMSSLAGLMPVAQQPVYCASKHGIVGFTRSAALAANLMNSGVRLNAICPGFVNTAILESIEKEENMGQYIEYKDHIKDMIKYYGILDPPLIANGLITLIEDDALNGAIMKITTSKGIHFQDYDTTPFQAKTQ
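20 nM HPGD preincubated 15 min at room temperature with compound in 50 mM Tris-HCl pH 8, 0.01% Tween 20. Started with 1 mM NAD+ and 30 uM prostaglandin E2; NADH fluorescence (360/450 nm) read 5 times over 30-s intervals, last minus first.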
PNC assembly inh: High Content Assay for Compounds that inhibit the Assembly of the Perinucleolar Compartment; PC3M PTB-GFP, PNC prevalence imaging, 16 h; hits give low values; activity change (PNC), negative = inhibition, % at 10 µM; 140,000 tested, 3.1% active; AID 2417, 2010;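 active means readout at or below -70, meaning at least 70% loss of cells showing the perinucleolar compartment, a nuclear body marking cancer cells; inconclusive means readout between -30 and a set limit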;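 further: plate controls were DMSO wells for no effect and camptothecin positive control wells for full effect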
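PC3M cells stably expressing PTB-GFP, 750–1000 cells/well, treated 16 h at 37 °C with compound (23 nl of library stock), in duplicate. After paraformaldehyde fixation and Hoechst stain, imaged at 20x; PNC prevalence scored by image analysis.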
ALDH1A1 block: qHTS Assay for Inhibitors of Aldehyde Dehydrogenase 1 (ALDH1A1) | Purified ALDH1A1, NADH fluorescence, propionaldehyde substrate | Potency, µM (highest dose often 75.3 µM), for the others: at the highest dose activity, negative = inhibition, actives largely listed as inhibitors | 220,000 tested, 7.3% active;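 further: potency means the concentration at half of the fitted maximal effect; plate controls were no enzyme wells and a reference inhibitor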
* = called active by the depositor; ? = inconclusive; . = not tested or not shown; [ ] = remark or other dose. Hits are enriched below; roughly 11% of the tested compounds scored in any of these assays. Unless noted, the call rests on the fitted dose curve; in most records, active means well fitted inhibition curve with a large enough effect (not every such curve was filed as active); inconclusive means small, poorly fitted or top-dose-only effect, or another doubt; inactive means no such curve, though single readings can be large or run the other way. Unless noted, on the % scale 0 is the no-effect control and ±100 the full control effect.

SMILES	HPGD inh	PNC assembly inh	ALDH1A1 block
CCc1ccccc1NC(=O)CSc1nc(-c2ccccc2)nn1C(=O)c1cccc([N+](=O)[O-])c1	13µM*	76	-3%
O=C(NCc1cccnc1)c1csc2c1CCCC2	-8%	10	?
Cc1cc(C)n(C(=O)c2ccc(Cn3nc(C)c(Br)c3C)o2)n1	-6%	-100*	0%
O=C(NC(Cc1ccccc1)C(=O)O)c1ccc(S(=O)(=O)N2CCCCC2)cc1 (stereo not drawn)	1%	2	-7%
O=C1OC(c2ccco2)=N/C1=C\c1ccc(-c2cccc(C(F)(F)F)c2)o1	-13%	?	?
CSC1=N/C(=C\c2ccccc2Cl)C(=O)N1N(C)C	.	.	18µM*
CCOc1ccc(Nc2ncnc3c2cnn3Cc2ccccc2)cc1	?	-12	11µM*
O=C(N/N=C/c1ccccc1OC(=O)c1ccc2c(c1)OCO2)c1cccc(F)c1	-2%	20	1%
Cc1cccc(NNC(N)=S)c1	.	.	8.9µM*
CCOC(=O)COc1c(Br)cc(/C=C2\SC(=O)N(CC(=O)N3CCCC3)C2=O)cc1OC	-11%	28	22µM*
O=C(CSc1nnc(-c2ccc(OC(F)F)cc2)o1)NC(=O)NCc1ccco1	-14%	-3	6%
Nc1ccc2ncccc2c1	-19%	9	?
COc1cccc(CNC(=O)Cn2cc3c(n2)CCCC3)c1	-3%	?	-15%
c1ccc(Cn2nnnc2C(c2cccnc2)N2CCN(c3ccccc3)CC2)cc1 (stereo not drawn)	-8%	-20	-3%
CN(C)c1ccc(N=Nc2ccccc2C(=O)OCC(=O)N(C)c2ccccc2)cc1	-22%	?	?
O=C(N/N=C/c1ccc(-c2ccc([N+](=O)[O-])cc2)o1)C(O)c1ccccc1 (stereo not drawn)	-12%	21	-9%
Cc1cccc(-c2nc(CSCC(=O)N3CCN(c4ccccn4)CC3)c(C)o2)c1	-12%	92	-4%
O=C(Nc1ccc(Oc2ccccc2)cc1)c1cnc2n(c1=O)CCS2	?	21	?
COC(=O)C(C)Sc1snnc1-c1ccccc1 (stereo not drawn)	-28%	26	?
CCCCCCCC1=Cc2ccccc2C(C(C(=O)OC)C(=O)OC)N1C(=O)OC (stereo not drawn)	-10%	.	14%[13.5 µM]
CCOC(=O)C1(Cc2cccc(OC)c2)CCN(CC2CC=CCC2)CC1 (stereo not drawn)	.	.	-4%
O=C(CSCc1c(F)cccc1Cl)NCc1cccnc1	-11%	?	?
CCCCOc1ccccc1NC(=O)CC1Nc2ccccc2NC1=O (stereo not drawn)	-7%	13	14µM*
Cc1cc(OC(=O)c2ccco2)c2c(C)cc(=O)oc2c1	-12%	?	?
CCCN1CCC(NC(=O)Nc2ccc([N+](=O)[O-])cc2)CC1	.	.	10%
SMILES	HPGD inh	PNC assembly inh	ALDH1A1 block
Cc1cn(C(=O)c2ccccc2)c(=S)n1-c1ccc(Cl)cc1	?	-100*	-4%
COc1ccccc1N1CCN(S(=O)(=O)c2ccc3nc(-c4ccccc4)[nH]c3c2)CC1	-20%	-113*	-3%
CCOC(=O)C1CCN(S(=O)(=O)c2cccc3nonc23)CC1	0%	31	?
Cc1ccc(-c2nnc(COc3cccc(-n4cnnn4)c3)o2)cc1	-27%	-103*	3%
CCCNS(=O)(=O)c1ccc(OCC(=O)N2CCOCC2)cc1	-8%	-100*	12%
Oc1cccc(NC(=S)Nc2cccnc2)c1	-10%	-88*	-7%
O=C(NNC(=S)Nc1ccccc1)C1CC1	-2%	57	4%
CCN(CC)CCn1cnc2c([nH]c3cccc(OC)c32)c1=O	?	30	?
CC(=O)c1ccccc1C(=O)NCc1cccnc1	-5%	-11	6%
Cc1ccc(S(=O)(=O)CCN2CCN(c3ccccn3)CC2)cc1	.	.	13µM*
O=C(NC1CCCCCCC1)c1cc(F)c(F)cc1Cl	.	.	-13%
CCCCOc1cccc(C(=O)NC(=S)Nc2cccc(NC(=O)c3ccccc3Cl)c2)c1	-11%	-10	2µM*
COc1ccc(C(=O)CSc2ccccc2C(=O)O)cc1	.	.	-2%
CCOCCCNC(=O)C1CCC(CNS(=O)(=O)c2cccc3nsnc23)CC1 (stereo not drawn)	25µM*	-10	3%
Cc1ccc(/C=C2/SC(=O)NC2=S)o1	.	.	14µM*
Cc1cc(C)cc(NC(=O)c2c(C)nc3ccccn23)c1	.	.	-8%
O=C(/C=C/c1cccc([N+](=O)[O-])c1)NC(=S)Nc1ccc(CN2CCOCC2)cc1	-12%	?	3.2µM*
O=C1CC(N2CCN(c3ccccn3)CC2)C(=O)N1c1ccc(F)cc1 (stereo not drawn)	.	.	2%
COc1cc(/C=C/C(=O)O)ccc1OCc1ccccc1C#N	-29%	?	?
O=Cc1cn(CC(O)CN2CCCCC2)c2ccccc12 (stereo not drawn)	.	.	-4%
O=C(NNC(=S)NCc1ccc(Cl)cc1)c1ccc2c(c1)OCO2	.	.	6%
Nc1cc(N)nc(SCC(=O)c2ccc3c(c2)NC(=O)CO3)n1	.	.	7%
CN(Cc1cccnc1)C(=O)CC1C(=O)NCCN1CC(c1ccccc1)c1ccccc1 (stereo not drawn)	.	.	-11%
COC(=O)COc1ccc(S(=O)(=O)Nc2cc([N+](=O)[O-])ccc2C)cc1	.	.	4%
COC(=O)[C@@H]1C[C@@]2(O)[C@@H](O)[C@@H](O)[C@@H](O)C[C@H]2N1Cc1ccc(N2CCOCC2)cc1	-7%	.	3%
SMILES	HPGD inh	PNC assembly inh	ALDH1A1 block
CCOC(=O)C1C(=O)CC(C)(O)C(C(=O)OCC)C1c1ccc(N(CC)CC)cc1 (stereo not drawn)	7%	-119*	-8%
O=C(O)CCN1CC2([N+](=O)[O-])C=CC(=O)C([N+](=O)[O-])(C1)C2CC(=O)c1ccccc1 (stereo not drawn)	-25%	7	?
Cc1scc(-c2n[nH]c(=S)n2C(C)c2ccccc2)c1C (stereo not drawn)	25µM*	-14	?
CCn1c(=N)n(CC(=O)C23CC4CC(CC(C4)C2)C3)c2ccccc21	?	?	22µM*
CCCNC(=O)CN1C(=O)NC(CCc2ccccc2)C1=O (stereo not drawn)	.	.	0%
O=C(C(=O)N1CCN(C(=O)c2ccco2)CC1)c1c[nH]c2ccccc12	.	.	2%
O=C(NCC1COc2ccccc2O1)c1ccc(Cl)cc1 (stereo not drawn)	-18%	-3	-9%
Cc1cc(C)cc(-n2c(C)cc(/C=N/NC(=O)CSc3ncccn3)c2C)c1	-15%	2	28µM*
COc1ccc(NC(=O)CN2CCOCC2)cc1	-13%	?	?
Cc1n[nH]c(C)c1CCC(=O)N/N=C/C=C/c1ccccc1	-20%	?	4%
CCOc1ccc(-c2nc(CSc3nnc(N)s3)cs2)cc1	-20%	-18	-5%
CCOc1ccc(N2CC(C(=O)Nc3ccccc3F)CC2=O)cc1 (stereo not drawn)	-5%	?	11%
Cc1ccc(S(=O)(=O)N/N=C\c2cccnc2)cc1	-15%	-88*	?
Cc1ccc(OCCOC(=O)CCc2nc3ccccc3c(=O)[nH]2)cc1	.	.	4%
